From PubChem BioAssay (NCI)
Values joined by “and” are separate entries in the source; they are usually repeats but may differ in a detail not shown here. Identical values can stand only once. This is part of a sample that, as a whole, favours compounds with a hit. Of some 79,000 tested, about 15% had one in any assay. No stated cut-off is given here; in the data, active means growth inhibition above about 70%; inactive means the rest.

Experiments:
[1] = NCI Yeast Anticancer Drug Screen. Data for the rad50 strain (AID 155);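 further: 0% = growth of vehicle-only cultures of the same strain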; settings: S. cerevisiae rad50 strain growth inhibition, stronger effect = higher value; at 50.0 µM unless noted
Method in brief: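 Inhibition values express reduced yeast growth in compound-treated cultures relative to vehicle-treated controls.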

[2] = NCI Yeast Anticancer Drug Screen. Data for the mec2-1 strain (AID 157); settings: S. cerevisiae mec2-1 strain, stronger effect = higher value; at 50.0 µM unless noted
Method in brief: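 Readout is yeast growth inhibition, normalised to vehicle-treated controls, in the mec2-1 strain exposed to compound.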

[3] = NCI Yeast Anticancer Drug Screen. Data for the sgs1 mgt1 strain (AID 161);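 further: 0% = growth of cultures given vehicle only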; settings: S. cerevisiae sgs1 mgt1 strain, stronger effect = higher value; at 50.0 µM unless noted
Method in brief: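 Yeast cells carrying a defined DNA-repair defect were exposed to test compounds. Growth inhibition was measured relative to vehicle-treated controls.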

[4] = NCI Yeast Anticancer Drug Screen. Data for the cln2 rad14 strain (AID 165);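 further: 0% = growth equal to vehicle treated cultures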; settings: S. cerevisiae cln2 rad14 strain, stronger effect = higher value; at 50.0 µM unless noted
Method in brief: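 Relative to vehicle controls, growth inhibition of compound-treated cln2 rad14 yeast was recorded.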

[5] = NCI Yeast Anticancer Drug Screen. Data for the bub3 strain (AID 167); settings: S. cerevisiae bub3 mutant strain, stronger effect = higher value; at 50.0 µM unless noted
Method in brief: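 Steps: expose the mutant yeast strain to compound; grow alongside vehicle-treated cultures; measure growth; express inhibition against the vehicle cultures.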

[6] = NCI Yeast Anticancer Drug Screen. Data for the mlh1 rad18 strain (AID 175); settings: S. cerevisiae mlh1 rad18 strain growth inhibition, stronger effect = higher value; at 50.0 µM unless noted
Method in brief: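 Test agents were incubated with a yeast strain of defined genotype (DNA damage repair defect). Inhibition of growth was derived by comparison with vehicle-exposed cultures.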

Measured: growth inhibition

CC1OC(O)C(O)C(O)C1O (centres undefined)
inactive: [1] -19.3% and 13.9% | [2] -11.7% and 6.25% | [3] -43.6% and 31% | [4] -65.2% and 34.1% | [5] -39.3% and 27.2% | [6] -28.6% and 25.6%

Cc1ccc(S(=O)(=O)OC2CCSCC2)cc1
inactive: [1] -5.25% | [2] -10.3% | [3] 7.7% | [4] -11.9% | [5] 7.05% | [6] -4.8%

COc1ccccc1NC(=O)Oc1c(C(C)C)cccc1C(C)C
inactive: [1] -5.35% | [2] 5.75% | [3] -3.7% | [4] -1.1% | [5] 20% | [6] -17.4%

C[N+]1(C)CCc2cc(O)c(O)cc2C1Cc1ccc(O)c(O)c1 (centres undefined)
inactive: [1] -4.35% | [2] 24.6% | [3] -29.6% | [4] 23.4% | [5] -36.8% | [6] 10.1%

O=C(Nc1ccccc1C(F)(F)F)C(c1ccccc1)c1ccccc1
inactive: [1] 19.5% | [2] 12.2% | [3] 8.15% | [4] 9.55% | [5] 10.8% | [6] 3.35%

CCOC(Cn1ccc[n+]1CC(=O)c1ccccc1)OCC
inactive: [1] 0.9% | [2] -5.25% | [3] -10.8% | [4] -21.6% | [5] -5.75% | [6] 9.1%

O=C(c1ccccc1)C(c1ccccc1)C(Cl)c1ccccc1 (centres undefined)
inactive: [1] 21.4% | [2] 30.8% | [3] 31.4% | [4] 3% | [5] -3.2% | [6] 19%

O=C1N=C2Sc3ccc4ccccc4c3N2C1=O
inactive: [1] 21.2% | [2] 2.55% | [3] 24.1% | [4] 20.4% | [5] 5.5% | [6] 11.2%

Cc1cc(=O)oc2c(C)c(OCCCOc3ccc4c(C)cc(=O)oc4c3C)ccc12
inactive: [1] -29.8% | [2] -15.6% | [3] -6.1% | [4] 11.1% | [5] -30.8% | [6] -34.3%

Cc1ccc(C)c(CCCCS(=O)(=O)O)c1
inactive: [1] -27.9% | [2] -8.1% | [3] -5.75% | [4] -40.4% | [5] 1.2% | [6] -7.6%

OC1CC2CCCCC2CC1(O)c1ccc(OCc2ccccc2)c(OCc2ccccc2)c1 (centres undefined)
inactive: [1] 16.6% | [2] -9.55% | [3] -19% | [4] 14.8% | [5] 3.4% | [6] -5.2%

Cc1cc(S(=O)(=O)Nc2nc(N)nc(N3N=CCC3C)n2)c(SCC(=O)O)cc1Cl (centres undefined)
inactive: [1] -16% | [2] 6.25% | [3] 4.7% | [4] -7% | [5] -1.55% | [6] 2.1%

O=C(O)Cc1cc(=O)oc2ccccc12
inactive: [1] 7.4% | [2] -12.3% | [3] 8.2% | [4] -15.8% | [5] -6.8% | [6] 8.75%

CC1CCCN1c1ccnc2cc(Cl)ccc12 (centres undefined)
inactive: [1] 11.9% | [2] -3.3% | [3] 7.15% | [4] -2.2% | [5] 8.25% | [6] 20.3%

C[Si](C)(CCl)N([Si](C)(C)CCl)[Si](C)(C)CCl
inactive: [1] 13.1% | [2] 8.55% | [3] 0.7% | [4] -19.7% | [5] -2.6% | [6] -10.1%

CNCc1cc(Br)cc(Br)c1O
inactive: [1] 6.9% | [2] -6.2% | [3] 15.4% | [4] -43.1% | [5] 1.45% | [6] -2.6%

NC1CCC(C(=O)O)CC1 (centres undefined)
inactive: [1] -3% and -3.15% | [2] 0.95% and 15.9% | [3] -3.5% and 4.4% | [4] -52% and 57% | [5] 6.15% and 61.3% | [6] -7.65% and 28.4%

c1cc(-c2cnc(-c3ccc4c(c3)CCCO4)o2)ccn1
inactive: [1] 40.5% | [2] 29.9% | [3] 31.6% | [4] 17.9% | [5] 46.5% | [6] 44.1%

CSc1nnc(CCC(=O)Nc2cc(Cl)ccc2Cl)o1
inactive: [1] 40.7% | [2] 44.8% | [3] 28.9% | [4] 15.7% | [5] 54.5% | [6] 9.05%

COc1ccccc1/C=C1\C(=O)N(C(=O)c2ccc(NC(C)=O)cc2)N=C1C
inactive: [1] 1.6% | [2] -27.1% | [3] -34.8% | [4] -3.2% | [5] -23.9% | [6] -26.1%

CN(C)Cc1ccccc1
inactive: [1] 28.8% | [2] 15.8% | [3] 14.8% | [4] -58% | [5] 11.1% | [6] 17.6%

Cc1cc(-c2cc(C)c(O)c(C)c2)cc(C)c1O
inactive: [1] 17.1% and -1.5% | [2] 16.6% and 0.8% | [3] 39.1% and -7.05% | [4] 14.9% and -4.3% | [5] 4.7% and -35.7% | [6] 23.2% and 3.3%

CC(C)CCCC(C)[C@H]1CCC2C3CC=C4C[C@@H](OC(=O)CC(CC(=O)[O-])C(=O)[O-])CC[C@]4(C)C3CC[C@@]21C.N.N.[Pt+4] (some centres undefined)
inactive: [1] 26.2% | [2] 13.1% | [3] 11.7% | [4] 4.2% | [5] 12.6% | [6] 0.35%

CC(=O)C12C[C@](C#N)(N3CCCCCC3)C1C=Cc1ccccc12 (some centres undefined)
inactive: [1] -56% | [2] -29.6% | [3] -46.1% | [4] -51.5% | [5] -21.5% | [6] -56.4%

OC[C@H]1N[C@H](CO)[C@@H](O)[C@H]1O
inactive: [1] 1.7% | [2] -10.2% | [3] 4.35% | [4] 16.8% | [5] -15.6% | [6] 10.2%

CC1(C)CCC2=C(O1)C(=O)c1ccccc1C2=O
inactive: [1] 13.8% | [2] -3.45% | [3] 29.6% | [4] 3.35% | [5] 35.8% | [6] 18%

O=[N+]([O-])c1ccc2c(c1)S(=O)c1ccccc1-2 (centres undefined)
inactive: [1] -18.1% | [2] -3.65% | [3] -12.4% | [4] 1% | [5] -37.8% | [6] -4.8%

Cc1cccc(Cl)c1NC(=O)c1c(Cl)c(Cl)c(Cl)c(Cl)c1C(=O)O
inactive: [1] 11.4% | [2] 10.6% | [3] -0.35% | [4] -30.1% | [5] -1.65% | [6] 22.2%

CC(C)C1CCC2C(CCC3C(C)(C(=O)O)CCCC23C)C1 (centres undefined)
inactive: [1] -2.35% | [2] 14.1% | [3] -0.85% | [4] 21% | [5] -12.8% | [6] 25.2%

C/C(=N\NC(N)=O)c1ccc(Br)c2ccccc12
inactive: [1] -19.1% | [2] 12.9% | [3] -3.35% | [4] 4.05% | [5] 1.05% | [6] -1.2%

c1ccc(CNCCNCc2ccccc2)cc1
inactive: [1] 0.3% and 58.3% | [2] 4.75% and -16.4% | [3] 14.4% and 50.9% | [4] -56.7% and -11.3% | [5] -11.7% and 0.05% | [6] -5.35% and 46%

Fc1cccc2c(SCc3ccc(Cl)cc3Cl)cnnc12
inactive: [1] -0.9% | [2] -1.25% | [3] 3.25% | [4] -44.5% | [5] 13.8% | [6] 2.85%

Nc1nc2c(ncn2-c2ccc(Br)cc2)c(=O)[nH]1
inactive: [1] 15.2% | [2] -1.6% | [3] 20.9% | [4] 32.1% | [5] -4.8% | [6] 59.8%

CC(C)N(CCO)CC(O)Cn1cnc2ncnc(N)c21 (centres undefined)
inactive: [1] 2.15% | [2] -10.8% | [3] -24.9% | [4] 6.7% | [5] -28.4% | [6] 4.45%
